Active and inactive are the calls of the source. Unless noted, how the calls were made is not given here.
Legend:
[1] = compounds binding Alexa647 anti-His antibody – biochemical, small-molecule microarray, 635 nm fluorescence, artefact control for SMM control protein annotation, primary screen (AID 1128); details: higher = more signal;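 further: score merges feature fluorescence with signal-to-noise for each printed compound spot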
[2] = tested on: Human papillomavirus type 1a E7 protein (residues 1-88); experiment: HPV1a E7 small-molecule binders, primary screen, biochemical, small-molecule microarray, residues 1-88, 635 nm (AID 1129); details: small-molecule microarray binding, fluorescence 635 nm; higher = more signal
[3] = target: Focal adhesion kinase 1 (Homo sapiens) (UniProt Q05397); experiment: PTK2 protein binding on printed compound slides – biochemical, small-molecule microarray, 635/667 nm fluorescence, BSA, DTT, primary screen (AID 1130); details: 635 nm fluorescence, higher = more signal;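 further: composite of spot emission at 667 nm and signal to noise over triplicate slides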
[4] = tested on: Fibrinogen (Alexa647-labelled); experiment: Alexa647-fibrinogen binding to printed small molecules – biochemical, small-molecule microarray, 635/667 nm fluorescence, artefact control for SMM control-protein annotation, profiling panel (AID 1131); details: fibrinogen-A647 binding fluorescence, higher = more signal;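 further: z-score merges 667 nm fluorescence with per-spot signal-to-noise over triplicate slides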
[5] = target: Follistatin (Homo sapiens) (UniProt P19883); experiment: FST protein binding to printed compounds – biochemical, small-molecule microarray, 635/667 nm fluorescence, primary screen (AID 1132); details: 635 nm fluorescence, higher = more signal
[6] = target: Fibroblast growth factor 2 (Homo sapiens) (UniProt P09038); experiment: basic fibroblast growth factor binding to printed compounds – biochemical, small-molecule microarray, 635/667 nm fluorescence, primary screen (AID 1133); details: FGF2, fluorescence 635/667, higher = more signal
[7] = JC-1 mitochondrial potential readout, lung cancer cells – cell-based, A549, JC-1 fluorescence, basal, 24 h, 100 nL, profiling panel (AID 1138); details: higher = more signal;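 further: A549 lung adenocarcinoma cells under basal conditions with no added stimulus; test concentration not given here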
Lefty1 = Lefty1 protein binding to printed compounds – biochemical, small-molecule microarray, 635/667 nm fluorescence, primary screen (AID 1139); details: fluorescence 635/667, higher = more signal
[8] = tested on: wheat germ agglutinin (Triticum aestivum), Alexa647-labelled; experiment: Alexa647-WGA lectin binding to printed small molecules – biochemical, small-molecule microarray, 635/667 nm fluorescence, artefact control for SMM control-protein annotation, profiling panel (AID 1140); details: WGA-A647 binding, 635 nm fluorescence, higher = more signal;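 further: score merges 667 nm feature emission with signal to noise over triplicate slides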
[9] = target: Luciferin 4-monooxygenase (Photinus pyralis) (UniProt P08659); experiment: inhibition of purified Photinus pyralis luciferase – biochemical, luminescence, purified enzyme, 2006 set, primary screen (AID 1141); details: purified firefly luciferase, SteadyGlo luminescence, 30 min; higher = more signal, called active from +8 up or from −8 down;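 further: cell-free assay with purified firefly luciferase at 100 ng per well in PBS; test concentration not given here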
[10] = tested on: Wnt5a (protein binding on small-molecule microarray); experiment: small molecules binding Wnt5a protein – biophysical, small-molecule microarray, 635/667 nm fluorescence, primary screen (AID 1142); details: 635 nm fluorescence, higher = more signal;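 further: fluorescence read at 667 nm with signal to noise per printed feature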
[11] = ATP-based viability of Huh7 replicon cells – cell-based, CellTiter-Glo luminescence, basal, 48 h, cytotoxicity control for HCV replication inhibitor project, primary screen (AID 1143); details: higher = more signal, called active from +8 up or from −8 down;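 further: Huh7 hepatoma cells carrying a hepatitis C replication reporter with no stimulus; test concentration not given here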
[12] = Pseudomonas biofilm growth suppression – PAO1 strain, BacTiter-Glo luminescence, LB-PBS, primary screen (AID 1144); details: P. aeruginosa PAO1 biofilm, 12 h, higher = more signal
[13] = basal CRE-LacZ reporter activity in PC12 – cell-based, unstimulated, primary screen (AID 1145); details: no forskolin, luminescence, 4.5 h, higher = more signal, called active from +8 up or from −8 down
[14] = forskolin-driven CRE-LacZ activity in PC12 – cell-based, CRE-LacZ reporter, forskolin-stimulated, primary screen (AID 1146); details: luminescence, 4.5 h, higher = more signal, called active from +8 up or from −8 down;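 further: PC12 cells with 6xCRE LacZ reporter stimulated by forskolin 10 µM; beta-galactosidase reporter signal reflecting CREB driven transcription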
[15] = target: Streptavidin (Streptomyces avidinii) (UniProt P22629); experiment: compounds binding control protein streptavidin – biophysical, small-molecule microarray, 635/667 nm fluorescence, artefact control for SMM compound annotation, primary screen (AID 1147); details: higher = more signal;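 further: signal reflects streptavidin binding to arrayed compounds as a control protein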
[16] = probe aInhba binding on compound microarray – biochemical, small-molecule microarray, 635/667 nm fluorescence, primary screen (AID 1148); details: higher = more signal;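 further: score merges 667nm spot fluorescence with signal-to-noise for antibody binding to printed compounds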
Torsin-1A (Homo sapiens) [17] = target: Torsin-1A (Homo sapiens) (UniProt O14656); experiment: TOR1A wild-type binding on microarray – cell lysate, small-molecule microarray, lysate, 635/667 nm, primary screen (AID 1149); details: COS7 hTOR1A-WT lysate, 635 nm fluorescence, higher = more signal
Torsin-1A (Homo sapiens) [18] = target: Torsin-1A (Homo sapiens) (UniProt O14656); experiment: torsin A mutant lysate binding on microarrays – cell lysate, small-molecule microarray, COS7 lysate, 635/667 nm fluorescence, primary screen (AID 1150); details: COS7 hTOR1A mutant lysate, 635 nm fluorescence, higher = more signal;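 further: score pools 667 nm emission and signal to noise measuring lysate protein binding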
[19] = tested on: Sonic hedgehog protein (Shh); experiment: Sonic hedgehog microarray binding compounds – biochemical, small-molecule microarray, 635/667 nm fluorescence, primary screen (AID 1151); details: 635 nm fluorescence, higher = more signal;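 further: Shh protein binding to compounds spotted on small-molecule microarray slides; score combines spot fluorescence intensity with signal-to-noise across triplicate slides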

Sequence of Follistatin (Homo sapiens) (P19883 whole entry, looked up): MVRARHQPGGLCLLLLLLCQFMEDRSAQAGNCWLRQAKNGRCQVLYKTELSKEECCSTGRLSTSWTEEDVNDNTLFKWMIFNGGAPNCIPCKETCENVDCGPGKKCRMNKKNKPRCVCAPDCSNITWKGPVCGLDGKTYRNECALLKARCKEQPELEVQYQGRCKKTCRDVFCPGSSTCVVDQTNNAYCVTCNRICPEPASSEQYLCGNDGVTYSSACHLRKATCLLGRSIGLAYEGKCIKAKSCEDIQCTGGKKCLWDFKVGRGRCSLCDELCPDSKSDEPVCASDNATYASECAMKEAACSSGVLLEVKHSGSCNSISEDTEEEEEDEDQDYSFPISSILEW
Sequence of Luciferin 4-monooxygenase (Photinus pyralis) (P08659 whole entry, looked up): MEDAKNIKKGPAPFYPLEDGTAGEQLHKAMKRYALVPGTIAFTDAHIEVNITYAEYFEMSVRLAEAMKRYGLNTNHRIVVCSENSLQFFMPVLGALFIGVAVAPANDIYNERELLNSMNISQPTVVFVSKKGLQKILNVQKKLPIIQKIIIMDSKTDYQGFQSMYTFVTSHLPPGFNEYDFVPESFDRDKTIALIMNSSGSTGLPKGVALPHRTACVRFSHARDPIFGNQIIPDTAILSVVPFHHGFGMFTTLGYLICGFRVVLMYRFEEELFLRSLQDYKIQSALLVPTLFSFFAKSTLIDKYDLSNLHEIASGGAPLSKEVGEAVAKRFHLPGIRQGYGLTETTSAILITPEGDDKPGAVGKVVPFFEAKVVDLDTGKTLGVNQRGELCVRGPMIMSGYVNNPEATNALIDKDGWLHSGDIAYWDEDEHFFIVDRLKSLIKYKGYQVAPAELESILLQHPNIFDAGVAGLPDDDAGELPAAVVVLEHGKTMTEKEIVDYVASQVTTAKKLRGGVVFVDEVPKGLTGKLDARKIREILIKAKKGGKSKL
Sequence of Torsin-1A (Homo sapiens) (O14656 whole entry, looked up): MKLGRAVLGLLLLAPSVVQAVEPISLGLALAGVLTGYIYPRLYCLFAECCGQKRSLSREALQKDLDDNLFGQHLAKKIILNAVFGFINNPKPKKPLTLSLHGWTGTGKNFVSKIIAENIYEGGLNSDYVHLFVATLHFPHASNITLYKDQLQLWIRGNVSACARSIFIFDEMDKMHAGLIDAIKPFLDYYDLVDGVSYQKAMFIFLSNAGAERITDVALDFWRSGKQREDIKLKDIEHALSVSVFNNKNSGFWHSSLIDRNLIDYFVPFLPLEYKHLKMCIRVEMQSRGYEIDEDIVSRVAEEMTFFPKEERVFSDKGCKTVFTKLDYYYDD
Sequence of Focal adhesion kinase 1 (Homo sapiens) (Q05397 whole entry, looked up): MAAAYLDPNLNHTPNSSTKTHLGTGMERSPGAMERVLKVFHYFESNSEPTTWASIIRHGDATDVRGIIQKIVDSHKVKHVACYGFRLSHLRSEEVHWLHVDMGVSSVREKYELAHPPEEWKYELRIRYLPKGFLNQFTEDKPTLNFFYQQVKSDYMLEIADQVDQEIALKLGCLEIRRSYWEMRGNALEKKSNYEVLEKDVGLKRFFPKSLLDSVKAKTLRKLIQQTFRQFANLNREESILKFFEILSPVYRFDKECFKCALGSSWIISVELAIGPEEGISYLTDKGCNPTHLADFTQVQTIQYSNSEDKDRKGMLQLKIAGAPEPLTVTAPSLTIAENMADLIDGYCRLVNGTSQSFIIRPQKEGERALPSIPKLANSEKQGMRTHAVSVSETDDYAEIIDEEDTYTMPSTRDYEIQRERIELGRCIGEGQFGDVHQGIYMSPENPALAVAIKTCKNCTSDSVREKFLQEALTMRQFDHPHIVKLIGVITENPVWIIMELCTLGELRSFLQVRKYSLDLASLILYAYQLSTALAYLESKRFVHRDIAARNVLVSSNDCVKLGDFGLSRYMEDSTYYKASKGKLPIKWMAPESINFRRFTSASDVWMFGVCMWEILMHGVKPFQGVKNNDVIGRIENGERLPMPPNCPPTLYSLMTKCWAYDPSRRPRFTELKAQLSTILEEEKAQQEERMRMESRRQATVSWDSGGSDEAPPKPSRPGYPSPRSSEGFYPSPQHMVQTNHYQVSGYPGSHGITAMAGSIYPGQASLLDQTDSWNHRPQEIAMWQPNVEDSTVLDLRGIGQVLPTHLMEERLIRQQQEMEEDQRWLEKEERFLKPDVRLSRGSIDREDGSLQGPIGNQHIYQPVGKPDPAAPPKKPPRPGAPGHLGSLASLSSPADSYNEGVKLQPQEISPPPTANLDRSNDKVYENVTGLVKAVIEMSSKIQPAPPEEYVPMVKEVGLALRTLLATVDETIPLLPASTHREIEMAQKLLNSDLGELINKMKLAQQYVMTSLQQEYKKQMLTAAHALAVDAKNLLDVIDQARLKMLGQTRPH
Sequence of Fibroblast growth factor 2 (Homo sapiens) (P09038 whole entry, looked up): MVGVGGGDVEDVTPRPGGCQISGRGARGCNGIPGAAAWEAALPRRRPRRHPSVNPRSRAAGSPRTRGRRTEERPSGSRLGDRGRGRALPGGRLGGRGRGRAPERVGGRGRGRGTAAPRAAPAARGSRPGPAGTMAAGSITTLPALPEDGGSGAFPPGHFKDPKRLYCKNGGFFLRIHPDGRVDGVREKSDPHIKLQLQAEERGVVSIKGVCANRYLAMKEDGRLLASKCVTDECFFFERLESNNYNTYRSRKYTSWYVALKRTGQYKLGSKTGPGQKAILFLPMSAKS
Sequence of Streptavidin (Streptomyces avidinii) (P22629 whole entry, looked up): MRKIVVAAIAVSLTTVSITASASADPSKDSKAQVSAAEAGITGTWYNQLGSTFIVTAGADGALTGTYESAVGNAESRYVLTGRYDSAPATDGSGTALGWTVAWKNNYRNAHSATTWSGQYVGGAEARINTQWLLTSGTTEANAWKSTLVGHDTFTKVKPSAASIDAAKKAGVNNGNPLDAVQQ

Compound	composite z-score [1]	composite z-score [2]	composite z-score [3]	composite z-score [4]	composite z-score [5]	composite z-score [6]	z-score [7]	composite z-score (Lefty1)	composite z-score [8]	z-score [9]	composite z-score [10]	z-score [11]	z-score [12]	z-score [13]	z-score [14]	composite z-score [15]	composite z-score [16]	composite z-score (Torsin-1A (Homo sapiens) [17])	composite z-score (Torsin-1A (Homo sapiens) [18])	composite z-score [19]
O=C1N(Cc2ccccc2)c2ccccc2[C@H]2OC(c3ccc(OCCCO)cc3)=N[C@@]12CCS(=O)(=O)c1ccccc1	1.68	1.25	1.06	0.984	1.2	1.36	-1.26	0.689	0.726	-0.202 (inactive)	0.889	-4.05 (inactive)	-1.19 (inactive)	2.96 (inactive)	-1 (inactive)	0.211	0.166	0.795	0.591	2.09
O=C1N(CCS(=O)(=O)c2ccccc2)c2ccccc2[C@H]2OC(c3ccc(OCCCO)cc3)=N[C@@]12CCS(=O)(=O)c1ccccc1	3.19	1.21	0.634	0.943	1.42	1.74	-1.23	0.589	0.816	-3.3 (inactive)	1.52	-1.61 (inactive)	1 (inactive)	3.35 (inactive)	-0.168 (inactive)	0.842	1.08	0.766	1.03	1.66
Cc1ccc(S[C@]2(C(=O)O)CC(=O)N(C3CCCCC3)[C@@H]2c2ccc(CO)cc2)cc1	2.04	1.16	0.552	0.991	0.271	0.257	0.991	-0.776	0.899	0.186 (inactive)	0.219	-0.0359 (inactive)	-0.78 (inactive)	-0.116 (inactive)	-0.337 (inactive)	1.28	0.112	-0.284	-0.249	-0.265
COC(=O)[C@H]1N=C(c2ccc(OCCCO)cc2)O[C@H]1c1ccccc1CN=[N+]=[N-]	0.96	-0.189	0.605	0.825	0.107	-0.372	0.758	-0.139	0.434	-8.1 (active)	-0.0973	-1.45 (inactive)	0.446 (inactive)	-0.23 (inactive)	-0.785 (inactive)	-0.129	0.11	-1.66	-0.8	0.166
COC(=O)c1c(CC[C@@H](CO)NC(=O)N[C@@H](C)Cn2cc(C3(O)CCCC3)nn2)oc(C(C)=O)c1C(=O)OC	0.863	-0.0221	-0.118	0.188	0.511	0.0707	-0.638	1.54	1.3	0.315 (inactive)	-0.22	-2.75 (inactive)	-0.0355 (inactive)	0.861 (inactive)	-0.144 (inactive)	0.0648	0.117	0.862	0.277	2.16
Cc1ccc(F)cc1S(=O)(=O)N[C@@H]1CCN(C(=O)c2ccc(OC(C)C)cc2)C1	1.42	1.16	0.485	0.371	0.485	1.24	0.946	0.913	0.557	-0.457 (inactive)	0.336	-0.798 (inactive)	0.595 (inactive)	2.66 (inactive)	-0.906 (inactive)	0.224	0.143	0.0677	0.196	0.975
C=CCC(OC(C)=O)[C@@H]1[C@@H](N(Cc2ccc(-c3cccc(C(F)(F)F)c3)o2)C(=O)c2cccc3ccccc23)c2cc(OCCCO)ccc2N1C(=O)c1ccc(-c2ccccc2)cc1 (stereo not given in full)	0.955	-0.661	-0.438	-0.739	0.999	0.598	-0.328	0.641	-0.643	0.23 (inactive)	0.0391	-1.63 (inactive)	0.595 (inactive)	-0.272 (inactive)	-0.262 (inactive)	0.0133	-0.0112	0.1	-0.138	1.06
O=C1O[C@H](c2ccccc2)[C@H](c2ccccc2)N2[C@H]1[C@@H](C(=O)N1CCCCCCC1)[C@]1(C(=O)Nc3ccc(C#CCCO)cc31)[C@H]2c1ccc(OCCO)cc1	2.99	1.36	5.23	0.97	1.52	1.27	-0.421	1.92	1.64	-0.264 (inactive)	2.02	-2.18 (inactive)	0.278 (inactive)	-1.42 (inactive)	-0.757 (inactive)	4.02	1.82	3.41	3.46	2.35
COc1ccc([Si](C)(C)[C@@H]2[C@@H](CC(=O)N3Cc4ccccc4C[C@H]3CO)O[C@]3(C(=O)N(Cc4cccc(N5CCCCC5=O)c4)c4ccccc43)[C@H]2C)cc1	1.02	1.13	0.739	0.641	1.36	1.57	-0.96	1.5	0.676	0.227 (inactive)	0.41	-3.71 (inactive)	0.723 (inactive)	1.88 (inactive)	-0.136 (inactive)	0.287	0.17	0.652	0.101	1.76
O=C1NC(=O)C2C1C=CC(C(O)c1ccc3c(c1)OCO3)N2Nc1ccc(Cl)cc1Cl (stereo not given)	1.24	0.453	0.822	0.0542	0.579	-0.0317	0.512	0.194	0.698	-0.109 (inactive)	-0.002	-0.0416 (inactive)	-0.238 (inactive)	0.0501 (inactive)	-0.329 (inactive)	0.347	0.249	0.0858	-0.446	-0.116

Reference: PubChem BioAssay
